Sampled rows, rich in hits. Any-hit rate of the full collection: about 1.2%.
HTT aggregate: reduces HttQ103-GFP aggregates in PC12 cells; PC12 HttQ103-GFP aggregates, Acumen cytometry, 40 h; Potency, µM (top dose mostly 46.1 µM), inactives show at the highest dose activity change, negative = inhibition, most hits filed as inhibitors; 220,000 tested, 1.1% active; also: potency is read from the fitted curve at half-maximal effect; % is scaled to controls: 0 for no effect and ±100 for the full control effect; nearly all actives have a fitted effect of over 60% in size
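Quantitative HTS on tebufenozide-induced (100 nM) PC12 cells stably expressing polyQ103 Huntingtin exon 1–GFP. Reduction of bright GFP aggregates, detected by laser scanning cytometry after lysis, identified actives across the titration.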
GLA spleen mod: inhibits or activates alpha-galactosidase in human spleen homogenate. P06280. human spleen homogenate, 4MU-alpha-Gal fluorescence, 40 min. Potency, µM (doses to about 80 µM), for inactives: at the top dose activity change, negative = inhibition, most hits filed as inhibitors. 240,000 tested, 0.008% active. AID 2107;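 also: potency is read from the fitted curve at half-maximal effect; 0% = enzyme with vehicle and -100% = no enzyme basal signal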
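Inhibition or activation of alpha-galactosidase in human spleen homogenate is scored by 4-MU fluorescence after 40 min at 37C, pH 5.0, with 1 mM substrate. AC50s come from concentration-response fitted to the Hill equation.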
HTT cytoprotect: cytoprotection in Huntington HTT-Q103 PC12 cell model | PC12 HTT-Q103 induced, cytoprotection, ATP luminescence, 40 h | 230,000 tested, 0.14% active | Potency, µM (titrated, usually from 56.4 µM), for inactives: cytoprotection (ATP increase), most hits filed as activators | AID 1471; also: potency is read from the fitted curve at half-maximal effect; % of control where 0% means no effect; nearly all actives have a fitted effect of over 45% in size
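Compounds were screened for protection of PC12 cells against cell death after tebufenozide induction (100 nM final) of mutant Huntingtin exon 1 (Q103) fused to GFP.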
GLA inh pH 4.5: inhibitors of human alpha-galactosidase A at pH 4.5; 230,000 tested, under 10 active; AID 1467; purified enzyme, 4-MU-alpha-Gal fluorescence, pH 4.5; P06280; activity change, negative = inhibition, % at 105 µM;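 also: 0% = full activity with enzyme and -100% = basal without enzyme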
Target sequence (P06280 whole entry, looked up): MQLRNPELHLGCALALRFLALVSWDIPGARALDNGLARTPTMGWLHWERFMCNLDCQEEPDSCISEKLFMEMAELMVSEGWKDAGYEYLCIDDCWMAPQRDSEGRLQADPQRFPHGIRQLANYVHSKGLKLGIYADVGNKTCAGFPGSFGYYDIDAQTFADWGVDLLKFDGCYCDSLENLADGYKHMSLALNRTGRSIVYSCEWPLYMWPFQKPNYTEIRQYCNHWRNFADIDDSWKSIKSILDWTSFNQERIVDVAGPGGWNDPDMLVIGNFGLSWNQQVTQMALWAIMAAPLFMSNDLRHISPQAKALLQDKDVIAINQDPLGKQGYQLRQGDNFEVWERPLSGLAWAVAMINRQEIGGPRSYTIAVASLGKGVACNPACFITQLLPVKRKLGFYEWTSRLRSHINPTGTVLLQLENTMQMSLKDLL
An asterisk follows results filed as active; ! = not confirmed by another sample; [ ] = remark or other dose. Calls follow the shape of the dose curve; as a rule, active = well fitted curve in the direction sought with a large enough effect; inconclusive = small, poorly fitted or top-dose-only effect, or another doubt; inactive = no such curve, though single readings can be large; an effect the other way counts as inactive or inconclusive.

`Cc1noc(C)c1CSCC(=O)N1CCN(c2ccc(F)cc2)CC1` gave HTT aggregate 7.9µM*, GLA spleen mod 3%, HTT cytoprotect 8%[10 µM] and GLA inh pH 4.5 7.
CCN(CC)S(=O)(=O)c1ccc(NC(=O)Nc2cccc(C(F)(F)F)c2)cc1 was read as HTT aggregate 16µM*, GLA spleen mod 1%, HTT cytoprotect -63% and GLA inh pH 4.5 -15.
`O=C(N/N=C/c1ccco1)c1cccc(N2CCCC2=O)c1` gave HTT aggregate 12%, GLA spleen mod -4%, HTT cytoprotect -12%[1.9 µM] and GLA inh pH 4.5 0.
Cc1cc[n+](C2=C([O-])c3ccccc3C(=O)/C2=N\S(=O)(=O)c2cccs2)cc1C was read as HTT aggregate 10µM*, GLA spleen mod -9%, HTT cytoprotect -2%[10 µM] and GLA inh pH 4.5 -7.
CCOC(=O)N1CCC(N2CCCC(CO)(Cc3cccc(OC)c3)C2)CC1 (configuration not stated) was read as HTT aggregate 0.0006µM*, GLA spleen mod -1% and GLA inh pH 4.5 -19.
`COc1cc(=O)n(C)c2c(OC[C@@H](O)C(C)(C)O)cccc12` gave GLA spleen mod 4%[29.1 µM], HTT cytoprotect -7%[40.3 µM] and GLA inh pH 4.5 -5.
`Cc1ccc(N=Cc2cc3c(cc2O)OC(N)=C(C#N)C3c2ccccc2)cc1` (configuration not stated) gave HTT aggregate 10µM*, GLA spleen mod -2%, HTT cytoprotect -16%[1.9 µM] and GLA inh pH 4.5 6.
`O=C(NC(NC(=S)Nc1ccccc1)C(Cl)(Cl)Cl)c1cccc(Cl)c1` (configuration not stated) gave HTT aggregate 11µM*, GLA spleen mod -2%, HTT cytoprotect -71% and GLA inh pH 4.5 -1.
For Clc1ccc2c(c1)C(N1CCNCC1)=Nc1ccccc1O2 the results were HTT aggregate 4%, GLA spleen mod 3%, HTT cytoprotect 0.35µM*! and GLA inh pH 4.5 -1.
For O=C(O)c1ccc(-c2ccccc2C(F)(F)F)s1 the results were GLA spleen mod 0%[119 µM], HTT cytoprotect 1%[96.6 µM] and GLA inh pH 4.5 -5.
`CC(C)(C)NC(=O)C(=O)NNC(=O)c1cccc(F)c1` gave HTT aggregate 0.63µM*, GLA spleen mod 5%, HTT cytoprotect inconclusive and GLA inh pH 4.5 -14[21.1 µM].
Screening CCOC(=O)c1c(-c2cccs2)csc1NC(=O)C(C)(C)C returned HTT aggregate 14µM*, GLA spleen mod -7%, HTT cytoprotect -73% and GLA inh pH 4.5 -6.
Screening CN1/C(=C\C(=O)COc2ccc3c(c2)OCO3)C(C)(C)c2ccccc21 returned HTT aggregate 22µM*, GLA spleen mod 5%, HTT cytoprotect -19% and GLA inh pH 4.5 -9.
O=C1c2cccc3c(Nc4ccccc4Cl)c([N+](=O)[O-])cc(c23)C(=O)N1CCO was read as HTT aggregate 10µM*, GLA spleen mod 0%, HTT cytoprotect -74% and GLA inh pH 4.5 -8.
N#Cc1cccc(CS(=O)(=O)c2nnnn2C2CCCCC2)c1 was read as GLA spleen mod 7%, HTT cytoprotect inconclusive and GLA inh pH 4.5 -6.
Screening COc1ccc2c(c1)Sc1ccccc1N2 returned HTT aggregate 7.9µM*, GLA spleen mod 5%, HTT cytoprotect 1%[10 µM] and GLA inh pH 4.5 2.
`CC1(C)N=C(SCC(=O)Nc2ccccc2)C(c2ccc(Cl)cc2)=N1` gave HTT aggregate 21%, GLA spleen mod 6%, HTT cytoprotect 18µM* and GLA inh pH 4.5 -26.
For O=S(=O)(c1ccc(OCC(O)CN2CCCCC2)cc1)N1CCOCC1 (configuration not stated) the results were HTT aggregate 8%, GLA spleen mod 8%, HTT cytoprotect -7% and GLA inh pH 4.5 3.
O=C1CCC[C@H]2OC12[C@@H](O)CCc1ccccc1 (some centres not stated) was read as GLA spleen mod -7%[17.5 µM] and HTT cytoprotect -101%[10 µM].
`Cc1nc(C)c(-c2csc(NCc3ccco3)n2)s1` gave HTT aggregate -23%, GLA spleen mod -1%, HTT cytoprotect -17%[10 µM] and GLA inh pH 4.5 1.
Cc1csc(NC(=O)CSc2nc3ccccc3s2)n1 was read as HTT aggregate -10%, GLA spleen mod 3%, HTT cytoprotect 11%[10 µM] and GLA inh pH 4.5 -1.
`O=C1CC(c2ccc3c(c2)OCO3)c2cc(O)ccc2O1` (configuration not stated) gave GLA spleen mod 8%[119 µM], HTT cytoprotect -158% and GLA inh pH 4.5 -7.
CC(=O)C1=C(c2ccc(Br)cc2)C(=O)c2ccccc2C1=O was read as HTT aggregate 5µM*, GLA spleen mod -2%, HTT cytoprotect -82%[10 µM] and GLA inh pH 4.5 -5.
Screening O=C(NC1C/C(=N/O)c2cc3c(cc21)OCO3)C(F)(F)F (configuration not stated) returned HTT aggregate inconclusive, GLA spleen mod -4%, HTT cytoprotect 4µM* and GLA inh pH 4.5 12.
Screening CC1(C)CCC[C@@](C)([C@H]2CC[C@]3(C)[C@@H]2[C@H](O)CC2[C@@]4(C)CC[C@H](O)C(C)(C)[C@@H]4[C@@H](O)C[C@]23C)O1 (some centres not stated) returned GLA spleen mod 2%.
For O=S(=O)(NC1CC1)c1ccc(S(=O)(=O)N2CCCC(c3nc(-c4cccnc4)no3)C2)cc1 (configuration not stated) the results were HTT aggregate 11µM*, GLA spleen mod 6%, HTT cytoprotect -6%[10 µM] and GLA inh pH 4.5 3.
Screening O=C(O)CN(CC(=O)O)Cc1cc2c(-c3ccccc3C(=O)O)c3cc(CN(CC(=O)O)CC(=O)O)c(=O)cc-3oc2cc1O returned HTT aggregate 0.18µM*, GLA spleen mod -12% and GLA inh pH 4.5 -1.
OC[C@@H]1OC(O)[C@@H](O)[C@H](O)[C@@H]1O (some centres not stated) was read as GLA spleen mod 2%.
For CCCCCCCCCCCCCCCCCCCCCCCCCCCCCC the results were GLA spleen mod -24%.
For C[C@@H]1O[C@@H](n2cc(F)c(=O)[nH]c2=O)[C@H](O)[C@@H]1O the results were HTT cytoprotect -37%[1.9 µM].
Cc1ccccc1OCCSc1nc(N(C)C)nc(N(C)C)n1 was read as HTT aggregate -15%, GLA spleen mod -11% and GLA inh pH 4.5 3.
`Cc1ccc(-c2onc3ccc(C=O)cc23)cc1` gave HTT aggregate -4%[9.22 µM], GLA spleen mod 4%, HTT cytoprotect -11% and GLA inh pH 4.5 -3.
Screening C=C(C)[C@H]1CC=C(CO)CC1 returned GLA spleen mod -3%, HTT cytoprotect -23% and GLA inh pH 4.5 -8.
Screening O=C1/C(=C/c2ccc(O)c(O)c2)Oc2ccccc21 returned GLA spleen mod 21%.
O=P(c1ccccc1)(c1ccccc1)c1nc(-c2ccccc2)oc1NCc1ccccc1 was read as HTT aggregate 11µM*, GLA spleen mod 1%, HTT cytoprotect -14% and GLA inh pH 4.5 -2.

From PubChem
